Experimental data taken from PubChem BioAssay (NCI).
This is part of a sample that, as a whole, favours compounds with a hit. Of some 83,000 tested, about 20% had one in any assay.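 The endpoint reported here, percent growth, reads 100 for growth as untreated, 0 for no net growth and -100 for all cells dead.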 Unmarked numbers belong to inactive results. Active and inactive are the calls of the source. The calls were made as follows: active = growth percent below 10; inactive = the rest.

Legend:
Assay in all cases: NCI-60 one-dose screen, 48 h (100 = growth as untreated, 0 = no growth, -100 = all killed)
Conditions in all cases: 10 µM unless noted
EKVX NSCLC = test system: EKVX NSCLC
SN12C renal = test system: SN12C renal
UO-31 renal = test system: UO-31 renal
TK-10 renal = test system: TK-10 renal
ACHN renal = test system: ACHN renal
A498 renal = test system: A498 renal
CCRF-CEM leukemia = test system: CCRF-CEM leukemia
MOLT-4 leukemia = test system: MOLT-4 leukemia
SR leukemia = test system: SR leukemia

Structure (SMILES) | growth (EKVX NSCLC) [%] | growth (SN12C renal) [%] | growth (UO-31 renal) | growth (TK-10 renal) [%] | growth (ACHN renal) [%] | growth (A498 renal) | growth (CCRF-CEM leukemia) [%] | growth (MOLT-4 leukemia) | growth (SR leukemia)
c1ccc2nc(N3CCOCC3)c(N3CCCCC3)nc2c1 | 97.7 | 96.2 | 77.2% | 98.8 | 103 | 78.3% | 93.6 | 95.6% | 90.2%
O=S(=O)(O)c1ccc(N=NSc2ccc3ccccc3c2)cc1 | 99.4 | 107 | 71% | 103 | 95.3 | 107% | 89.8 | 94.2% | 104%
Nc1c(C(=O)Nc2ccccc2)sc2nc3c(cc12)CN(C(=O)OCc1ccccc1)CC3 | 69.6 | 66 | 67.5% | 98.8 | 60.2 | 44.6% | 31.8 | 37.8% | 25.1%
CCCCn1c2cc(OCc3cn(-c4ccc(Cl)cc4)nn3)ccc2c2ccnc(C)c21 | 44.4 | 10.5 | -16.3% (active) | 15.6 | – | 62.8% | 30.5 | 6.26% (active) | -4.92% (active)
Cc1c(Cl)cccc1NC(=O)c1sc2nc3c(cc2c1N)CCCCCC3 | 39.8 | – | 55.4% | 44.9 | 41.8 | -9.95% (active) | 10.9 | 17.3% | 16%
Nc1c(C(=O)c2ccccc2)sc2nc(-c3cc4ccccc4o3)cc(-c3ccc(Cl)cc3)c12 | 103 | 165 | 79.1% | 137 | 82.9 | 199% | 105 | 101% | 108%
